Tests used:
Conditions in all cases: Compound Concentration (nM):1000
FGFR3 = tested on: FGFR3
FGFR4 = tested on: FGFR4
FGR = tested on: FGR
FLT1 = tested on: FLT1
FLT3(D835H) = tested on: FLT3(D835H)
FLT3(D835V) = tested on: FLT3(D835V)
FLT3(D835Y) = tested on: FLT3(D835Y)
FLT3(ITD) = tested on: FLT3(ITD)
FLT3(ITD,D835V) = tested on: FLT3(ITD,D835V)
FLT3(ITD,F691L) = tested on: FLT3(ITD,F691L)
FLT3(K663Q) = tested on: FLT3(K663Q)
FLT3(N841I) = tested on: FLT3(N841I)
FLT3(R834Q) = tested on: FLT3(R834Q)
FLT3-autoinhibited = tested on: FLT3-autoinhibited
FLT3 = tested on: FLT3
FLT4 = tested on: FLT4
FRK = tested on: FRK
FYN = tested on: FYN
GAK = tested on: GAK
GCN2(Kin.Dom.2,S808G) = tested on: T1, GCN2(Kin.Dom.2,S808G)
T1 construct: gene EIF2AK4
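Further: KINOMEscan scanMAX binding as percent activity remaining versus control; lower means stronger binding.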

Row | Structure (SMILES) | Percent Control (FGFR3) [%] | Percent Control (FGFR4) [%] | Percent Control (FGR) [%] | Percent Control (FLT1) [%] | Percent Control (FLT3(D835H)) [%] | Percent Control (FLT3(D835V)) [%] | Percent Control (FLT3(D835Y)) [%] | Percent Control (FLT3(ITD)) [%] | Percent Control (FLT3(ITD,D835V)) [%] | Percent Control (FLT3(ITD,F691L)) [%] | Percent Control (FLT3(K663Q)) [%] | Percent Control (FLT3(N841I)) [%] | Percent Control (FLT3(R834Q)) [%] | Percent Control (FLT3-autoinhibited) [%] | Percent Control (FLT3) [%] | Percent Control (FLT4) [%] | Percent Control (FRK) [%] | Percent Control (FYN) [%] | Percent Control (GAK) [%] | Percent Control (GCN2(Kin.Dom.2,S808G)) [%]
1 | CCn1c(-c2nonc2N)nc2c(C#CC(C)(C)O)nc(OCCNC)cc21.Cl [GSK949675] | 100 | 100 | 100 | 100 | 43 | 83 | 30 | 100 | 100 | 22 | 100 | 100 | 78 | 100 | 100 | 75 | 100 | 100 | 100 | 89
2 | Cl.O=C(Nc1ccc(Oc2ccc3[nH]c(NC(=O)c4ccco4)nc3c2)cc1)Nc1cc(C(F)(F)F)ccc1F [GW683134A] | 84 | 100 | 91 | 3.2 | 0.4 | 13 | 9.8 | 3.7 | 96 | 39 | 0.6 | 8.4 | 5.6 | 92 | 1.3 | 1.5 | 40 | 71 | 100 | 90
3 | COc1cc2ncnc(Nc3ccc4c(cnn4Cc4ccccc4)c3)c2cc1OC.Cl [GW282449A] | 100 | 100 | 68 | 100 | 68 | 34 | 83 | 96 | 90 | 100 | 49 | 47 | 83 | 100 | 45 | 95 | 100 | 100 | 90 | 100
4 | COc1cccc(-n2ncc3c(N/N=C/c4ccncc4)ncnc32)c1 [GW784752X] | 100 | 100 | 72 | 100 | 22 | 4 | 48 | 67 | 10 | 55 | 75 | 36 | 77 | 85 | 76 | 100 | 100 | 75 | 48 | 65
5 | COc1cc(C=NNc2ncnc3c2cnn3-c2ccccc2)ccc1O [GW513184X] | 100 | 100 | 80 | 100 | 12 | 3 | 9.4 | 30 | 16 | 46 | 63 | 27 | 72 | 100 | 34 | 97 | 100 | 90 | 100 | 49
6 | C/C(Nc1ccc(S(N)(=O)=O)cc1)=C1/C(=O)Nc2ccccc21 [GW335962X] | 97 | 100 | 78 | 100 | 87 | 0.3 | 76 | 100 | 0.8 | 3 | 60 | 83 | 40 | 7.7 | 56 | 100 | 96 | 90 | 61 | 100
7 | COc1cc(C)c(N(C)C(=O)CN(C)C)cc1Nc1nc(Nc2cccc(F)c2C(N)=O)c2cc[nH]c2n1 [GSK2219385] | 78 | 96 | 100 | 96 | 85 | 76 | 91 | 82 | 88 | 100 | 100 | 93 | 100 | 100 | 91 | 100 | 100 | 100 | 56 | 100
8 | NS(=O)(=O)c1ccc(N/N=C2\C(=O)Nc3ccc(C(=O)NCc4ccncc4)cc32)cc1 [GW300657X] | 82 | 100 | 100 | 80 | 52 | 0 | 46 | 64 | 0.6 | 17 | 92 | 50 | 68 | 74 | 82 | 77 | 100 | 96 | 66 | 100
9 | CN(C)c1cc2c(Nc3ccc4c(cnn4Cc4ccccc4)c3)ncnc2cn1 [GW282974X] | 100 | 84 | 73 | 94 | 85 | 59 | 100 | 82 | 100 | 100 | 79 | 100 | 95 | 93 | 73 | 100 | 100 | 90 | 76 | 100
10 | NS(=O)(=O)c1ccc(N/N=C2\C(=O)Nc3ccc(-c4cnco4)cc32)cc1 [GW276655] | 100 | 82 | 79 | 80 | 43 | 2.2 | 45 | 44 | 4.3 | 18 | 79 | 70 | 42 | 61 | 100 | 67 | 81 | 81 | 70 | 89
11 | CCS(=O)(=O)c1ccc(OC)c(Nc2ncc(-c3cccc(F)c3)o2)c1 [GW621970X] | 11 | 87 | 24 | 45 | 0.6 | 0 | 39 | 5.8 | 0 | 25 | 7.9 | 56 | 29 | 7.9 | 5 | 5 | 16 | 26 | 63 | 71
12 | Cl.c1ccc(Cc2nc3ccc(Nc4ncnc5ccccc45)cc3[nH]2)cc1 [GR269666A] | 100 | 100 | 100 | 100 | 100 | 83 | 97 | 100 | 100 | 100 | 90 | 100 | 100 | 86 | 72 | 100 | 100 | 100 | 100 | 100
13 | Cl.O=S1CCN(Cc2ccc(-c3ccc4ncnc(Nc5ccc(OCc6ccccc6)c(F)c5)c4c3)o2)CC1 [GW576924A] | 100 | 100 | 100 | 100 | 100 | 99 | 83 | 100 | 100 | 100 | 93 | 100 | 100 | 87 | 90 | 100 | 100 | 100 | 100 | 100
14 | COc1ccc2[nH]c3c4[nH]c5ccc(OC)cc5c4c4c(c3c2c1)C(=O)NC4=O [GW296115X] | 93 | 85 | 68 | 79 | 12 | 4 | 16 | 2.1 | 0 | 3.6 | 9.7 | 0 | 6.3 | 53 | 28 | 71 | 88 | 84 | 0.3 | 74
15 | NS(=O)(=O)c1ccc(N/N=C2\C(=O)Nc3ccc(Cl)cc32)cc1 [GW280670X] | 100 | 100 | 100 | 100 | 83 | 31 | 100 | 59 | 60 | 36 | 18 | 100 | 68 | 15 | 21 | 100 | 100 | 100 | 100 | 100
16 | CC1=C(C(=O)Nc2ccc3[nH]ncc3c2)C(c2ccc3ccccc3c2)CC(=O)N1 (stereo not shown) [GSK270822A] | 73 | 58 | 76 | 89 | 94 | 65 | 78 | 100 | 73 | 79 | 100 | 80 | 98 | 100 | 89 | 100 | 61 | 83 | 90 | 100
17 | O=C1Nc2ccc(C(=O)c3ccco3)cc2C1=Cc1cc(Cl)c(O)c(Cl)c1 [GW406108X] | 78 | 100 | 81 | 57 | 18 | 2.2 | 15 | 47 | 12 | 29 | 83 | 54 | 73 | 84 | 71 | 100 | 100 | 92 | 5.9 | 71
18 | COc1ccc(COc2ccc(Cc3cnc(N)nc3N)cc2OC)cc1 [GW632580X] | 95 | 98 | 81 | 98 | 100 | 100 | 81 | 87 | 100 | 99 | 79 | 75 | 97 | 99 | 100 | 90 | 100 | 100 | 95 | 100
19 | CC(C)COC(=O)c1ccc2c(c1)/C(=C/Nc1ccc(S(N)(=O)=O)cc1)C(=O)N2 [GW416981X] | 100 | 100 | 99 | 83 | 1.6 | 0 | 1.1 | 3 | 0 | 0 | 42 | 11 | 18 | 45 | 42 | 100 | 100 | 98 | 40 | 96
20 | COc1ccc2c(-c3ccnc(Nc4cccc(OC(F)(F)F)c4)n3)cnn2n1 [GW810372X] | 100 | 100 | 96 | 73 | 0 | 46 | 55 | 49 | 65 | 89 | 30 | 55 | 73 | 86 | 23 | 100 | 100 | 100 | 66 | 85

Reference: publication PMC7826789 (International Journal of Molecular Sciences, 2021)
